Measured values taken from PubChem BioAssay AID1918990 (ICCB-Longwood Screening Facility, Harvard Medical School, 2023).
Screen size: about 29,000 compounds; about 85 (0.3%) were called active.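 How the source made its calls: active means replicate mean overnight rise in green fluorescent reporter signal, 3 or more SD over negative controls; inactive means the rest.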 What follows is part of a selection rich in actives, with near analogues and random picks from the rest.

Experiment: fixK promoter GFP reporter activation – B. multivorans, primary screen (AID 1918990)
Details: 18 h, active compounds read high

z-score, inactive:
CC(=O)N1CCN(Cc2cc(Cl)cc(Cl)c2)C2CS(=O)(=O)CC21 (stereo unspecified) 1.37, COc1ccc(CCNCc2c(C(=O)O)c(C)n(Cc3cccc(C)c3)c2C)cc1OC -1.27, CCn1c(C(=O)Nc2cc(Cl)ccc2C)cc2sc(Cl)cc21 -0.88, COc1cccc(OCc2cc(C(=O)N(C)Cc3nncn3C)n[nH]2)c1 -1.49, COc1ccc(CNc2nc(-c3ccc(Cl)cc3)nn2S(=O)(=O)c2ccc(C)cc2)cc1 -1.03, CC(Cn1cccn1)NC1CCN(C(=O)c2cccnc2)CC1 (stereo unspecified) -2, CC(C)(C)C(Cn1ccnc1)NC(=O)C=Cc1cc(CO)cs1 (stereo unspecified) 0.54, COc1ccccc1C1C(C(=O)N2CCCCC2)=C(C)Nc2nc3ccccc3n21 (stereo unspecified) -0.33, CNC(=O)c1cccc(NC(=O)CCCc2cccs2)c1C -1.26, CCSC(C)C(=O)N1CCc2c(nc(-c3ccncc3)nc2N(C)C)C1 (stereo unspecified) -1.6, CCC(=O)N1CCc2cc(S(=O)(=O)NCCC(=O)Nc3cccc(C)c3C)ccc21 -0.9, CCCCNC(=O)c1ccc2c(c1)NC(=O)C(C(C)C)N2 (stereo unspecified) 0.08, CCNC(=O)Cn1nc(C)n2c(cc3c(OC)cccc32)c1=O -1.37, CCCN1CCN(CCCNC(=O)Cn2nc(CC)n3c(cc4occc43)c2=O)CC1 0.72, COCCCNC(=O)c1c(NC(=O)c2cc(=O)c3cc(C)c(C)cc3o2)sc2c1CCCC2 -0.42, COCCCCCC(=O)N1CC(O)C(Cc2cnccn2)C1 (stereo unspecified) 0, CN1CCCn2nc(C(=O)NCCCCc3ccccc3)cc2C1 -1.24, Cc1c(CNC(C)c2ccccc2)c(C(=O)O)c(C)n1Cc1c(F)cccc1Cl (stereo unspecified) -2.09, COC(=O)c1ccc(C2C(C(=O)Nc3ccccc3)=C(C)Nc3nc4ccccc4n32)cc1 (stereo unspecified) -1.77, CC(C)c1ccc2oc(-c3cc(NC(=O)c4cccs4)ccc3Cl)nc2c1 0.16, Cc1cccc(NC(=O)C2CCCN2S(=O)(=O)c2cccc3nsnc23)c1C (stereo unspecified) 0.05, COc1ccc(CNC(=O)c2cc3c(s2)-c2ccccc2OC3)cc1 0.73, CN(CCNC(=O)CN1CCCC(c2ccccc2)C1)S(C)(=O)=O (stereo unspecified) 0.17, Cc1ccn2c(Nc3ccc4c(c3)OCCO4)c(-c3ccc(C)s3)nc2c1 0.86, Cc1c(C(=O)N2CCC3(CC2)OCCCC3O)n(C)c2ccccc12 (stereo unspecified) -0.28, COc1cccc(CNC(=O)c2cc(=O)[nH]c3ccc(S(=O)(=O)N4CCCCC4)cc23)c1 -0.5, O=C1CC(c2nnc(Cc3ccc(Cl)cc3)o2)CN1c1ccccc1 (stereo unspecified) 0.07, CCCOc1ccc(C2c3c(-c4ccccc4O)n[nH]c3C(=O)N2Cc2cccnc2)cc1 (stereo unspecified) -1.98, CCCn1nccc1S(=O)(=O)NCc1csc(-c2cnccn2)n1 -1.08, Cc1nn(C)c2c1C(NC(=O)c1cc(CC(C)C)on1)CCC2 (stereo unspecified) -0.15, COC(=O)c1ccccc1NS(=O)(=O)c1ccc2c(c1)CCCN2C(C)=O -1.34
